Source: PubChem (several laboratories)
A selection: hits, their analogues and other compounds. The true share with any hit is near 1%.
Efflux pump inh = blocks antifungal efflux pumps in multiplex yeast assay. S. cerevisiae Candida pump triplex, Nile Red efflux. inhibition, % at 10 µM. 0.44% of 330,000 active. AID 485275;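 active = plate passing quality check with inhibition over a set limit, or well fluorescence over plate mean plus 4 SD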;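 also: Nile Red retained in pooled yeast measured as flow cytometry median fluorescence; 0% = buffer negative control and 100% = Enniatin B positive control; higher means more Nile Red kept so more efflux inhibition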
A1 inh = inhibitors of the anti-apoptotic protein A1, read as caspase activation; AID 2462; MEF A1-2A-BIM cells, Caspase-Glo 3/7 luminescence, 3 h; percent of clofoctol response, vehicle zero; caspase activation, % (no concentration beside the values); 0.066% of 330,000 active;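 active = over half of replicate activation scores above 10%, or exactly half above 10 with the replicate mean above 10; inconclusive = replicate mean below 10 yet half the replicates above 10; inactive = over half of replicates below 10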
GC-A act = GC-A (human) enzyme activation. 0.14% of 370,000 active. HEK293 GC-A cells, cGMP TR-FRET, EC30 ANP; 0% at EC30 ANP, 100% saturating ANP. P16066. activation, % at 10 µM; in the data active = activation above about 40%
Target sequence (P16066 whole entry, looked up): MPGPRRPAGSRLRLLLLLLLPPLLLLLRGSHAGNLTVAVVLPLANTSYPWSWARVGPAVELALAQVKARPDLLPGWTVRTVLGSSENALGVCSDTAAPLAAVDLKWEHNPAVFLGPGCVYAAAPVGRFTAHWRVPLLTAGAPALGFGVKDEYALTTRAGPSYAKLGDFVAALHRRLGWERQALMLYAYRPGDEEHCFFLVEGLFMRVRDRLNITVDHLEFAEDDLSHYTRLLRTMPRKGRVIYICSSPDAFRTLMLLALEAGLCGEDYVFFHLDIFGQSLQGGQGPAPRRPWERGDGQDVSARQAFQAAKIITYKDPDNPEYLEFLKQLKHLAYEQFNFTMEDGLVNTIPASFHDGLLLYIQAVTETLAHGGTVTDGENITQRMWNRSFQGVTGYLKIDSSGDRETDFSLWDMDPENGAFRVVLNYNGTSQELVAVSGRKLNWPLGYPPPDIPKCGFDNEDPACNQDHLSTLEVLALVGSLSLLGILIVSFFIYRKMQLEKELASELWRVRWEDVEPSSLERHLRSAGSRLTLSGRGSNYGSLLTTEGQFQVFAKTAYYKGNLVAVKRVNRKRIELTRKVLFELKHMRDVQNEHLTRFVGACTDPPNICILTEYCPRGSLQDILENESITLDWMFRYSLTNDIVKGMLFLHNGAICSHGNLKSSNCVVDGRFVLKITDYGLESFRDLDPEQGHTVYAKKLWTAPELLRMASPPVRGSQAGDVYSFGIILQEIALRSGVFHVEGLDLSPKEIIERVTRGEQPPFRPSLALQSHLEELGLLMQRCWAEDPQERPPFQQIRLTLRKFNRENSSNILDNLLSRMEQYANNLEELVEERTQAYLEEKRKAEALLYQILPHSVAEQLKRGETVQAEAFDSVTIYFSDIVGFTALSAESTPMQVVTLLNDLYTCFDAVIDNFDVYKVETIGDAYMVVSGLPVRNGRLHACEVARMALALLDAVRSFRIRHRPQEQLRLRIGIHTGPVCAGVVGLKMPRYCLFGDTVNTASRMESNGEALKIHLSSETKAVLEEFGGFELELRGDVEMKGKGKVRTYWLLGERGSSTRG
H9c2 TAG inh = reduces triacylglycerol accumulation in H9c2 cells; Nile Red lipid (TAG) fluorescence; cells loaded with 200 µM oleic acid; inhibition, % at 12.5 µM; 0.66% of 230,000 active; AID 651582;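 active = pattern-corrected inhibition of lipid staining of at least 50% with the nuclear-stain viability signal not falling by more than 50%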;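 also: 0% = DMSO wells and 100% = triacsin C control wells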
NPR2 activator = GC-B (human) receptor activation; activation, % at 10 µM; HEK293-GC-B cells, CNP EC30, cGMP TR-FRET; 0% at EC30 CNP, 100% saturating CNP; 0.11% of 370,000 active; AID 1920062;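 active = activation at 10 µM reaching about 35% in either raw or pattern-adjusted values, limit read from the data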
HSV augment = HSV replication enhancement | HSV replication augmentation in cells, fold increase | maximum fold increase | 0.005% of 220,000 active | AID 1956; in the data active = maximum fold increase above about 1.5; inconclusive = no clear call, values can overlap the other calls; tested in PC3 cells
Yeast cmpd fluor = counter-screen for efflux pump inhibitors: compound fluorescence. AID 588517. 4% of 1,700 active. shares compounds with Efflux pump inh. S. cerevisiae AD/pABC3, flow cytometry. fluorescence ratio to DMSO, % at 10 µM;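 active = fluorescence ratio to DMSO above its plate's cutoff, the plate mean ratio plus 5 SD, cut at about 210% in these data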;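 also: unstained yeast with no Nile Red so the signal is compound autofluorescence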
Mdr1 pump inh = blocks the Candida albicans Mdr1 efflux pump in yeast; S. cerevisiae AD/CaMDR1, Nile Red efflux, flow cytometry; 1% of 1,700 active; inhibition, % at 10 µM; shares compounds with Efflux pump inh; in the data active = inhibition above about 26%;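 also: 0% = DMSO vehicle and 100% = reference inhibitor; higher means more Nile Red retained so more efflux inhibition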
CaCdr2 efflux inh = blocks the Candida albicans Cdr2 efflux pump in yeast. Nile Red retention ratio vs DMSO, % at 10 µM. 4% of 1,700 active. AID 588520. S. cerevisiae AD/CaCDR2, Nile Red retention, flow cytometry. shares compounds with Efflux pump inh; in the data active = Nile Red retention ratio vs DMSO above about 190%;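 also: higher ratio means more blocking of Cdr2 efflux of the dye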
CaCdr1 efflux inh = inhibitors of Candida albicans Cdr1 efflux pump; inhibition, % at 10 µM; 1% of 1,700 active; S. cerevisiae AD/CaCDR1, Nile Red efflux, flow cytometry; shares compounds with Efflux pump inh;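 active = inhibition above the screen-wide mean plus twice its standard deviation, cut at about 32% in these data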
The depositor's hits bear a star; i = inactive; u = inconclusive; x = no result given; + = active, no number.

SMILES	Efflux pump inh	A1 inh	GC-A act	H9c2 TAG inh	NPR2 activator	HSV augment	Yeast cmpd fluor	Mdr1 pump inh	CaCdr2 efflux inh	CaCdr1 efflux inh
Cc1cc2nc3s/c(=C/c4ccc(-c5ccccc5C(=O)O)o4)c(=O)n3c2cc1C	0.9*	-2	11	x	0	x	133	0	142	0
O=C(Nc1c(-c2ccccc2)nc2ncccn12)c1ccc(F)cc1	x	x	3	x	3	x	x	x	x	x
Cc1ccc(/C=C/c2ccc(N(C)C)cc2)[n+](C)c1	4.4*	-1	-29	x	-24	x	+	34*	116	18
COCCCn1c(=O)c2ccccc2n(Cc2ccc(C)cc2)c1=O	0	1	18	-5	19	x	x	x	x	x
O=C(c1cc2c(s1)CCCC2)N1CCN(S(=O)(=O)c2ccccc2C(F)(F)F)CC1	6.7*	0	5	x	-2	i	108	0	106	0
C=CCN1[C@H](C#N)[C@@H](c2ccc(Br)cc2)[C@H]1CO	x	x	-2	x	7	x	x	x	x	x
COC(=O)[C@]12C[C@H](CC(=O)NCc3ccccc3)C(=O)N(CCc3ccc(OC)c(OC)c3)C1=C[C@H](C1CCCC1)O[C@@H]2C	x	x	0	x	7	x	x	x	x	x
COc1ccc(/C=C/C(=O)Nc2cccc(S(=O)(=O)N3CCCC3)c2)cc1OC	1.1*	0	-6	-4	-2	i	108	0	88	0
O=C1CCCC(=O)C1=C1SCCCS1	6.5*	0	4	x	2	i	91	0	96	0
O=C(c1cc(-c2ccccc2Cl)nc2ccc(Br)cc12)N1CCN(c2ccccn2)CC1	5.3*	-2	-6	-5	0	x	91	0	92	0
Nc1nc(NCc2ccco2)nc(Nc2ccccc2)c1[N+](=O)[O-]	0	0	1	-9	-5	i	x	x	x	x
O=C(OCc1ccccc1)N1CCC2CC1c1ccc(N3CCN(Cc4ccccc4)CC3)cc12 (centres undefined)	x	x	0	x	4	x	x	x	x	x
N#CC1C=Cc2ccccc2N1C(=O)c1ccccc1 (centres undefined)	0	0	2	-3	0	i	x	x	x	x
Cc1nnc(SCC(=O)NNC(=O)c2ccc(Cl)cc2)s1	0	3	-3	x	6	x	x	x	x	x
CC(C)c1cccc(-c2ccc3c(c2)S(=O)(=O)c2cccc(C(=O)NCc4ccccc4)c2C3=O)c1	0	2	1	12	9	x	x	x	x	x
CCC[C@H]1[C@@H](OC(=O)NCc2ccc(OC)cc2)CC[C@@]23CCCN2C(=O)CCC[C@@H]13	x	x	-20	x	-19	x	x	x	x	x
COc1ccc2c(c1)N=C(c1[nH]c3ccccc3c1CCN1C(=O)c3ccccc3C1=O)[C@]2(O)CCN1C(=O)c2ccccc2C1=O	x	x	-7	x	2	x	x	x	x	x
CC1(C)CC2(CC(c3cccs3)c3cc(Cl)c(O)cc3O2)NC(=S)N1 (centres undefined)	53*	0	-2	-15	-5	x	102	75*	114	0
CC1(C(=O)Nc2ccc3c(c2)OCO3)Cc2c(-c3ccc4c(c3)OCO4)ccnc2O1 (centres undefined)	x	x	-2	27	-2	x	x	x	x	x
COC(=O)[C@]12C[C@H](CC(=O)NCc3cccc(C(F)(F)F)c3)C(=O)N(Cc3ccc(Cl)cc3Cl)C1=C[C@H](COCc1ccccc1)O[C@@H]2C	x	x	1	x	5	x	x	x	x	x
CCN1C(=O)N[C@@H](c2cccs2)C(C(=O)OC)=C1C	0	1	-1	-19	-4	i	x	x	x	x
CC(=O)N1CCN(CC(=O)Nc2ccccc2Sc2ccc(Cl)cc2)CC1	0	0	-9	x	-9	i	x	x	x	x
